High-throughput results from PubChem.
A selection: hits, their analogues and other compounds. The true share with any hit is near 1.1%.
APOBEC3A inh: inhibitors of human APOBEC3A DNA deaminase; inhibition, % at 20 µM; recombinant A3A, FAM/TAMRA ssDNA deamination fluorescence; P31941; actives 0.41% (n = 330,000);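 active means at least 40% inhibition at 20 µM here, with at most 30% in a related deaminase screen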;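 further: plate controls were A3A with DMSO for no effect and wells lacking A3A enzyme for full effect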
Target sequence (P31941 whole entry, looked up): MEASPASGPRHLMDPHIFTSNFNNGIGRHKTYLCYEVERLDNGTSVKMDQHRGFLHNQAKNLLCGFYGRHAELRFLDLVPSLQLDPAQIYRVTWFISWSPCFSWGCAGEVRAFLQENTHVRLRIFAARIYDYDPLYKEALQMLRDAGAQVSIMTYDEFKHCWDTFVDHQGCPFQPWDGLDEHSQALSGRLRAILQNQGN
A3G deaminase: APOBEC3G (human) deaminase inhibition | recombinant A3G, ssDNA deamination FAM/TAMRA fluorescence | inhibition, % at 20 µM | actives 0.28% (n = 330,000) | AID 493012;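 active means inhibition of at least 40% at 20 µM, with no more than 30% in the related APOBEC3A deaminase screen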;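 further: plate controls were DMSO wells with A3G for no effect and wells lacking A3G enzyme for full effect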
Target sequence (Q9HC16 whole entry, looked up): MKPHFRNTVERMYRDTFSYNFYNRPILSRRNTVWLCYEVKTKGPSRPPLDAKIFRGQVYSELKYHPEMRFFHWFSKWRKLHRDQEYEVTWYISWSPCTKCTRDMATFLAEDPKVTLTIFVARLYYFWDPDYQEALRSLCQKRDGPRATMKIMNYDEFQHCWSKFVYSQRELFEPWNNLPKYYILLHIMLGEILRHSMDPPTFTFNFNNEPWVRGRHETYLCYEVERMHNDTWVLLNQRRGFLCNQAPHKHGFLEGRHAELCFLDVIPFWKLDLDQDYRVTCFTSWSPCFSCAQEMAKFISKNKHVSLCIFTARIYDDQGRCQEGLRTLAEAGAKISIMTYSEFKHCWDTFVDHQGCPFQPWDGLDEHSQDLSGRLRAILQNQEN
MIN6 prolif-1: induces beta-cell replication in MIN6 cells; AID 2380; MIN6 cells proliferation, ATPlite luminescence, 48 h; cells starved in 0.2% serum; 100% = growth in 10% serum; proliferation, % at 10 µM; actives 0.29% (n = 330,000);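 active means compounds whose signal lies at least 3.5 SD above the mean of all wells on their plate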;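 further: 0% = DMSO-treated cells in low-serum medium and 100% = 10% serum control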
Bfl-1 A1 inh: inhibitors of the anti-apoptotic protein A1, read as caspase activation | MEF A1-2A-BIM cells, Caspase-Glo 3/7 luminescence, 3 h; percent of clofoctol response, vehicle zero | caspase activation, % (test concentration not listed) | actives 0.066% (n = 330,000) | AID 2462;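 active means over half of replicate activation scores above 10%, or exactly half above 10 with the replicate mean above 10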
MIN6 prolif-2: confirmation of inducers of beta-cell replication in MIN6 cells. MIN6 beta-cell proliferation, ATPlite luminescence, 48 h; cells kept in 0.2% serum; scaled between 0.2% and 10% serum. shares compounds with MIN6 prolif-1. proliferation increase, % at 50 µM. 920 tested, under 10 active;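 active means proliferation increase above 40% at any of the four tested concentrations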
An asterisk follows results filed as active; ? = inconclusive; . = no result shown.

SMILES	APOBEC3A inh	A3G deaminase	MIN6 prolif-1	Bfl-1 A1 inh	MIN6 prolif-2
COc1ccc(/C=N/NC(=O)c2ccc(COCC(F)(F)C(F)F)cc2)cc1	-6	-3	0	0	.
CCN(CC(=O)Nc1ccc(NC(C)=O)cc1)C(=O)/C=C/c1ccccc1	-1	-10	-2	-1	.
CCc1cc(C(=O)NNC(=O)CCN2CCN(c3ccccc3)CC2)sc1C	34	5	13*	0	-3
COc1cccc(Cn2c(=O)c3[nH]cnc3n(-c3ccccc3C)c2=O)c1	4	0	14*	0	2
COc1ccc(-c2coc(CCC(=O)N3CCN(c4cc(C)ccc4C)CC3)n2)cc1	2	1	.	.	.
Cc1ccccc1SCC(=O)OCC(=O)NCCNC(=O)COC(=O)CSc1ccccc1C	13	-6	0	1	.
CN(C)/C=N/c1c(C#N)cnn1-c1ncnc2sc(-c3ccccc3)cc12	0	-5	12*	1	-6
O=C(CN(Cc1ccccc1Cl)C(=O)c1csnn1)NCCc1ccccc1	-3	-6	6.0*	?	-4
Cc1ccc(NC(=O)c2cc(-c3ccc(C)o3)nc3ccccc23)cc1	6	5	-4	-1	.
NNC(=O)/C(=C/c1cccs1)NC(=O)c1ccccc1Cl	0	6	0	-1	.
C=C[C@@H]1c2cccc(C)c2N(S(=O)(=O)c2ccc(C)cc2)[C@H](c2ccc(OC(C)=O)cc2)C1(C#N)C#N	-1	-7	-5	0	.
COc1cccc(CNC(=O)CCc2nc3cc(S(=O)(=O)N4CCOCC4)ccc3n2C)c1	0	-5	6	0	.
Cc1ccc(-c2nnc(COC(=O)c3cccs3)o2)cc1	6	18	-3	0	.
Fc1ccc(OCc2nn[nH]n2)c(F)c1	30	0	7.1*	1	0
Nc1nc(N)nc(-c2cc(F)ccc2O)n1	-2	-10	14*	-1	-1
CCOc1ccc(CCNC(=O)CCCn2c(=O)c3cccn3c3cccnc32)cc1OCC	-7	-6	17*	-1	1
COc1nc(N/N=C/c2ccc(C)cc2)nc(N2CCCCC2)n1	-1	0	7.4*	0	-1
CC1=NCC(C)c2c1[nH]c1ccccc21 (stereo not drawn)	-4	-7	7.0*	0	-1
Fc1cccc(Cl)c1CNCc1cccnc1	0	-6	0	-1	.
O=C(c1cc([N+](=O)[O-])ccc1N1CCOCC1)N1CCCCC1	-1	-5	-2	2	.
c1ccc(-c2cc3cc4c(cc3cn2)OCO4)cc1	-3	-8	-5	-13	.
NCCCNc1nc(N)c([N+](=O)[O-])c(NC2CCCCC2)n1	-3	-7	-4	-1	.
CCc1nc2sc(C#N)c(N)c2c2c1CCCC2	0	-4	6.3*	0	3
COc1cc2c(cc1OC)/C(=C/C(=O)c1ccc([N+](=O)[O-])c(C)c1)NCC2	-3	-10	11*	.	2
CCN1CCN(C(=O)C2CCN(S(=O)(=O)c3ccc(SC)cc3)CC2)CC1	0	-6	16*	0	-1
SMILES	APOBEC3A inh	A3G deaminase	MIN6 prolif-1	Bfl-1 A1 inh	MIN6 prolif-2
CCOC(=O)CCSc1n[nH]c(=S)s1	0	23	-1	0	.
CSc1nc2ccc(NC(=O)c3nn(C(C)C)c(=O)c4ccccc34)cc2s1	-4	-9	8.2*	0	.
CCCC(=O)Nc1nn(CC)c2nc3ccc(C)cc3cc12	-2	-6	9.5*	0	1
CCOC(=O)N1CCN(C(=O)CNC(=O)c2ccc(Br)cc2)CC1	0	1	7	0	.
CCCCn1c(SCC(=O)c2cc(OC)ccc2OC)nc2cc(S(N)(=O)=O)ccc21	4	0	0.0*	-1	6
O=C(N/N=C/c1ccc([N+](=O)[O-])o1)C1CC1	23	5	-2	0	.
COC(=O)c1cc(=O)nc2sc(-c3cccs3)nn12	2	-11	0	1	.
CC1Cc2ccccc2N1C(=O)CN1C(=O)NC(C)(CCc2ccccc2)C1=O (stereo not drawn)	-4	1	-2	-1	.
COc1ccccc1CNC(=O)c1ccc(NC(=O)CC2SC(N3CCCC3)=NC2=O)cc1 (stereo not drawn)	-1	-5	-1	1	.
COc1ccccc1/C=C/C=N/n1c(-c2cc(C)[nH]n2)n[nH]c1=S	0	36	0	1	.
CC1CCCN(CCCNC(=O)c2nn(C)c3c2CS(=O)(=O)c2ccccc2-3)C1 (stereo not drawn)	3	4	7.0*	2	0
C=CCn1c(N2CCN(c3ccc(OC)cc3)CC2)nc2c1c(=O)n(C)c(=O)n2C	2	-9	8.3*	0	-3
CC(C)(C)c1cc(/C=N/O)cc(C(C)(C)C)c1O	-1	-8	0.0*	0	.
CCC(=O)N1N=C(c2ccccc2)CC1c1ccc([N+](=O)[O-])cc1 (stereo not drawn)	2	-2	7.3*	-1	-6
COc1ccccc1CCC(=O)OCC(=O)N1c2ccccc2NC(=O)C1(C)C	2	-4	-2	0	.
CCOC(=O)c1c(NS(C)(=O)=O)sc2c1CCC(C)C2 (stereo not drawn)	-3	-2	7.3*	-1	-6
CCS(=O)(=O)N1CCCC(C(=O)NCCN2CCC(Cc3ccccc3)CC2)C1 (stereo not drawn)	-2	1	0	-1	.
CS(=O)(=O)N1CCCC(C(=O)NCCN2CCC(Cc3ccccc3)CC2)C1 (stereo not drawn)	0	5	5.4*	1	-5
COc1ccc(/C=C/c2cccc[n+]2C)c(O)c1	37	36	1	0	.
O=C(Nc1ccc(Cl)cc1)c1ccc2c(c1)S(=O)(=O)c1ccccc1C2=O	0	-7	-3	0	.
Cc1cc(=O)oc2cc(OC(C)C(=O)NCC3CCC(C(=O)O)CC3)c(Cl)cc12 (stereo not drawn)	9	13	-2	1	.
CCOC(=O)C1CCCN(CCC(=O)Nc2cc(C)cc(C)c2)C1 (stereo not drawn)	-2	-7	2	1	.
CCOC(=O)CNC(=O)CSc1nc(N(C)C)nc(N2CCOCC2)n1	-3	-4	5.5*	1	3
CCCCCN(C(=O)CCC(=O)OCCOc1cccc(Cl)c1)c1c(N)n(CCCC)c(=O)[nH]c1=O	-2	-9	-1	-1	.
COC(=O)N[C@H](CC(C)=O)c1cccc(C(F)(F)F)c1	-2	-4	-1	0	.
COc1cc(NC(=O)c2ccccc2)c(OC)cc1NC(=O)Cc1ccc(Br)cc1	-1	-5	-3	12*	.
COc1ccc2nc(NC(=S)NC(=O)c3ccco3)sc2c1	-3	-8	-4	-1	.
COc1ccc(NC2CCCN(C(=O)CSc3ccncc3)C2)cc1 (stereo not drawn)	1	1	-3	-2	.
CC(C)n1c(SCc2ccc(Cl)cc2)nc2c1c(=O)[nH]c(=O)n2C	-5	-8	5.6*	0	-6
